KCNQ2 block: inhibitors of rat KCNQ2 potassium channel; CHO-K1 KCNQ2, FluxOR thallium flux, 20 min; hits give low values; B-score at 10 µM; hit rate 1.1% among 310,000; AID 2156;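 active = fluorescence ratio B-score at most minus 3 library SDs, with starting brightness B-score within 2 library SDs, cut at about -5.5 in these data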
Target sequence (O88943 whole entry, looked up): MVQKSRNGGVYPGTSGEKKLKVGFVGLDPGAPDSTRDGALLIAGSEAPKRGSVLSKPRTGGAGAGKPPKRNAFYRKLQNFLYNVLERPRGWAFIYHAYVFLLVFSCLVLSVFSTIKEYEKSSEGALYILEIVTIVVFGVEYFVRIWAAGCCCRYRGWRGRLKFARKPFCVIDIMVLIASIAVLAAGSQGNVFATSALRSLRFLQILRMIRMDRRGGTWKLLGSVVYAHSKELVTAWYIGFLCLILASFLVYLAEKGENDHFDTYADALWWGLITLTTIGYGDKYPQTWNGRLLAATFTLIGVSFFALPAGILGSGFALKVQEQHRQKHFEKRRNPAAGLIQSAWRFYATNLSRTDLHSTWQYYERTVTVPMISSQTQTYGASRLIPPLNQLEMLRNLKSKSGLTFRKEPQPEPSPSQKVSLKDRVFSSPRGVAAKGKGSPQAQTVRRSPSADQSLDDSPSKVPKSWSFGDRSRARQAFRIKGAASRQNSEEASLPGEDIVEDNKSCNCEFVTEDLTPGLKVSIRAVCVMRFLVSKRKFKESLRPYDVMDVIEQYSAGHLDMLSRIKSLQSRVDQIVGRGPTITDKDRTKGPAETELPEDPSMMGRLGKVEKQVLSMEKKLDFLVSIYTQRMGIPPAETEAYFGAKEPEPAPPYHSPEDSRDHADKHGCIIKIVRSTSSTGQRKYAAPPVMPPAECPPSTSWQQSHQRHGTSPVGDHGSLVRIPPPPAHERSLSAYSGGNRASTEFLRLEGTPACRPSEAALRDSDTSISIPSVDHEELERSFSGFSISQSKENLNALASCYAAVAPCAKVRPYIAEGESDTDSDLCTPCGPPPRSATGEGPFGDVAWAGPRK
KCNQ2 enhance: KCNQ2 (rat) channel potentiation; CHO-K1 KCNQ2, FluxOR thallium flux fluorescence; hits give high values; B-score at 10 µM; hit rate 0.54% among 310,000;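 active = fluorescence ratio B-score at least 3 SD of library B-scores, with initial fluorescence B-score within 3 of them, cut at about 5.3 in these data; same plate scores as AID 2156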;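 also: B-score of peak minus minimum over baseline fluorescence ratio after K+ and Tl+ stimulus; positive B-score means potentiation of KCNQ2 with more thallium influx and brighter signal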
KCNQ2 block conf: rat KCNQ2 channel inhibition, confirmatory screen; hit rate 57% among 1,000; shares compounds with KCNQ2 block; KCNQ2-expressing cells, thallium flux; hits give low values; activity change, negative = inhibition, % at 10 µM;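 also: 0% = vehicle wells and values are ratio percent relative to vehicle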
KCNQ1 spec: KCNQ2 inhibitor that also affects human KCNQ1 channel. AID 493026. shares compounds with KCNQ2 block. activity change, negative = inhibition, % at 10 µM. KCNQ1-expressing cells, FluxOR thallium flux fluorescence; hits give low values. hit rate 15% among 1,000;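 active = activity change at least 3 SD of negative controls below their mean in both duplicate wells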;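 also: CHO cells stably transfected with KCNQ1 and depolarized by potassium stimulus; peak minus minimum fluorescence over baseline after thallium addition; 0% = vehicle negative control and -100% = blank without thallium stimulus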
CHO Tl ctr: counter-screen for KCNQ2 inhibitors: effect in parental CHO cells | activity change, % at 10 µM | thallium flux counter-screen; hits give low values | hit rate 14% among 1,000 | shares compounds with KCNQ2 block | AID 493029;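 also: 0% = vehicle negative controls with stimulus buffer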
KCNQ2 inh confirm: blocks rat KCNQ2 current in automated patch clamp; shares compounds with KCNQ2 block; KCNQ2-expressing cells; calls only at 10 µM; hit rate 49% among 550
Numbers without * were called inactive; i = inactive; x = no result shown; + = active, no number. An excerpt weighted towards active compounds, which were near 1.6% of everything screened. Unless noted, no rule for the calls is given here.

SMILES	KCNQ2 block	KCNQ2 enhance	KCNQ2 block conf	KCNQ1 spec	CHO Tl ctr	others
O=C(Nn1c(-c2ccccc2)nc2ccccc2c1=O)c1ccco1	i	0.08	x	x	x
CN1/C(=C\C(=O)Nc2ccc(Br)cc2)C(C)(C)c2ccccc21	i	x	x	x	x
O=C(Nc1ncc2c(n1)-c1ccccc1CC2)c1ccc(F)cc1	i	4.5	x	x	x
COCCn1c(SC(C)C(=O)Nc2ccc(Cl)cn2)nnc1-c1ccncc1 (stereo not drawn)	i	1.1	x	x	x
CCN(CC)C(=O)C1CCCN(C(=O)c2oc3ccc(C)cc3c2C)C1 (stereo not drawn)	-7*	-7	i	i	i
C=CCN1C(=O)c2ccc(C(=O)N(CC)CC(=O)Nc3cc(Cl)ccc3C)cc2C1=O	i	0.13	x	x	x
O=C(Nc1nc2c(ccc3ccccc32)s1)c1cc([N+](=O)[O-])ccc1N1CCOCC1	-9.6*	-9.6	-25%*	i	i	KCNQ2 inh confirm=i
ClC(Cl)c1nnc(-c2ccccc2)c(-c2c[nH]c3ccccc23)n1	i	x	x	x	x
Cc1[nH]c(C)c(S(=O)(=O)N2CCN(c3cccc(Cl)c3)CC2)c1C(=O)N1CCCCC1	i	x	x	x	x
COc1ccc(NC(=O)CCCN2C(=O)C(c3ccccc3)Oc3cccnc32)cc1OC (stereo not drawn)	i	0.35	x	x	x
O=C(Sc1nnc(-c2ccccc2)o1)N1c2ccccc2Sc2ccccc21	-6.8*	-6.8	i	i	i
COc1ccccc1NC(=O)c1cc(-c2cc(OC)c(OC)c(OC)c2)nc2ccccc12	-8.9*	-8.9	i	i	i
CC(=O)c1cc2c(cc1NC(=O)c1ccc(Cl)cc1)OCCO2	i	0.02	x	x	x
O=C(Cn1ncc2c3ccccc3n(Cc3ccccc3)c2c1=O)NC1CCCC1	i	x	x	x	x
CCOC(=O)c1c(C)n(C)c2ccc(OCC(O)CNC(CC)CO)cc12 (stereo not drawn)	i	1.2	x	x	x
COCC(=O)Nc1ccc(C(=O)Nc2ccccc2Cl)cc1	i	1.5	x	x	x
OC(CNCc1ccc(Cl)cc1)(c1ccccc1)c1ccc(F)cc1 (stereo not drawn)	-7.2*	-7.2	-33%*	-34%*	-32%*	KCNQ2 inh confirm=i
CC1CC(C)CN(C(=O)C(Cc2ccccc2)NC(=O)c2ccccc2)C1 (stereo not drawn)	-7*	-7	i	i	i
Nc1cc(N)nc(SCC(=O)NCCC2=CCCCC2)n1	i	0.09	x	x	x
Cc1ccc(S(=O)(=O)N2CCN(C(=O)c3ccc4nc[nH]c4c3)CC2)cc1	i	0.09	x	x	x
COc1ccc(CN2CCN(Cc3ccccc3F)CC2)cc1OC	i	0.18	x	x	x
CCOc1cc(CNc2cccc3ccccc23)cc(Br)c1OCC(=O)NC(C)(C)C	-6.8*	-6.8	i	i	i
CCn1nc(C(=O)Nc2ccccc2N2CCCC2)c2ccccc2c1=O	-8*	-8	-38%*	i	i	KCNQ2 inh confirm=i
COc1ccc(-c2cc(C(=O)Nc3ccccc3O)c3ccccc3n2)cc1OC	-6.9*	-6.9	i	i	i
Cc1ccc(CNC(=O)CC(C)S(=O)(=O)c2ccc3c(c2)NC(=O)CS3)o1 (stereo not drawn)	i	x	x	x	x
SMILES	KCNQ2 block	KCNQ2 enhance	KCNQ2 block conf	KCNQ1 spec	CHO Tl ctr	others
Cc1onc(-c2c(F)cccc2Cl)c1C(=O)NC(C)c1ccccc1 (stereo not drawn)	i	x	x	x	x
Cc1cc(NC(=O)CN(C)CCOc2ccccc2)ccc1Br	i	x	x	x	x
Cc1ccc(C(=O)Nc2ccc(N3CCN(C(=O)c4cccs4)CC3)cc2)c(Cl)c1	i	x	x	x	x
Cc1ccc(-c2nn(-c3ccccc3)cc2CN(Cc2ccccc2)C(=O)c2ccco2)o1	-15*	-15	-47%*	-48%*	-50%*	KCNQ2 inh confirm=i
COC(=O)c1c(-c2ccccc2)nn(-c2ccccc2)c1C(=O)OC	i	x	x	x	x
Cc1ccc(C(=O)C(c2ccccc2)N2Cc3ccccc3C2=N)cc1 (stereo not drawn)	-8.6*	-8.6	-32%*	i	i	KCNQ2 inh confirm=+
O=C(CSc1nc2ccccc2[nH]1)N1CCCCC1	i	0.33	x	x	x
COc1ccc(S(=O)(=O)N2CN3CCN(C3)C2)cc1OC	i	1.6	x	x	x
CC(=O)Nc1ccc(S(=O)(=O)NC2CCS(=O)(=O)C2)cc1Cl (stereo not drawn)	i	x	x	x	x
CNC(=S)NNC(=O)c1sc(-c2cc(C)on2)nc1C	i	x	x	x	x
O=C(NCCn1cc(SCc2ccc(F)cc2)c2ccccc21)c1ccccc1F	-9.1*	-9.1	i	i	i
COc1cc2c(C(=O)N3CCN(C)CC3)c(C)n(-c3ccccc3)c2cc1Br	i	x	x	x	x
CCCCN(C)c1nc(-c2ccco2)c2c(c1C#N)CC(C)(C)OC2	-8.2*	-8.2	i	i	i
CC1CC1C(=O)N(CCC1=CCCCC1)c1c(N)n(Cc2ccccc2)c(=O)[nH]c1=O (stereo not drawn)	i	x	x	x	x
CCOC(=O)c1cccc(OCC(O)CNCCOc2ccccc2F)c1 (stereo not drawn)	i	0.64	x	x	x
Cc1c(C(=O)Oc2cccc3ccccc23)cnn1-c1ccccc1	-9.3*	-9.3	i	i	i
CC(C)(C)c1csc(N/N=C/c2cccnc2)n1	i	1.5	x	x	x
Cc1ccc(C(=O)NCCN2C3=NC[C@H](Cc4ccc(O)cc4)N3C[C@H]2Cc2ccc(O)cc2)cc1Br	i	0.05	x	x	x
O=C(CN1C(=O)CC(c2ccco2)Sc2ccccc21)NC1CCCCC1 (stereo not drawn)	i	x	x	x	x
Cc1ccc2c(C)c(C(=O)N3CCN(Cc4ccc5c(c4)OCO5)CC3)oc2c1C	-6.9*	-6.9	i	i	i
CCOc1ccc(CN(C(=O)c2cccs2)C2CCS(=O)(=O)C2)cc1 (stereo not drawn)	i	x	x	x	x
CC1CN(S(=O)(=O)c2cccc(C(=O)N(CCc3ccccc3)Cc3ccccc3)c2)CC(C)O1 (stereo not drawn)	-8.3*	-8.3	-32%*	-27%*	i	KCNQ2 inh confirm=+
CC(C)CN(C(=O)COC(=O)C(C)N1C(=O)c2ccccc2C1=O)c1c(N)n(Cc2ccccc2)c(=O)[nH]c1=O (stereo not drawn)	i	0.71	x	x	x
COc1ccc(NC(=O)CN2CCN(CC(=O)Nc3ccc(F)cc3)CC2)c(OC)c1	i	x	x	x	x
O=c1[nH]c(=S)[nH]cc1Oc1ccc(Cl)cc1Cl	i	1.4	x	x	x
C=CCn1c(CSCc2ccc(C)cc2)nnc1SCC(=O)NCc1ccccc1	-8.4*	-8.4	-22%*	i	i	KCNQ2 inh confirm=+
O=C(COc1ccccc1Cl)NCC(c1cccs1)N1CCOCC1 (stereo not drawn)	i	x	x	x	x

Compound activity as filed in PubChem.
